# In the library only some 9.2% were active in any assay of this set; here they are far more common.
# ELG1 genotox: inducers of genotoxicity in HEK293T ELG1-luciferase cells; HEK293T ELG1-luciferase reporter, luminescence, 16 h; Potency, µM (doses to about 46 µM), usual class: activators; AID 504466; 330,000 tested, 1.3% active; note: nearly all actives have a fitted effect of over 60% in size
#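 Luminescence read-out: rising ELG1-luciferase signal, reflecting elevated ELG1 protein under genetic stress, flags genotoxic compounds. Cells were treated for 16 hr at 37 °C before ONE-Glo detection.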
# NPC1 promoter act: activates the NPC1 promoter; Huh7 NPC1 promoter luciferase reporter, 24 h; Potency, µM (top dose mostly 9.22 µM), actives largely listed as activators; 320,000 tested, 2.4% active; AID 485313; note: nearly all actives have a fitted effect of over 60% in size
#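 Cells: Huh7 expressing luciferase under the NPC1 promoter, 1500/well. Seeded 2 h, compound added, incubated 24 h at 37 °C. Luciferase reagent, 10 min ambient, then luminescence.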
# SMN2 splice up: enhancers of SMN2 splice variant expression | HEK293 SMN2-luciferase splicing reporter, luminescence, 30-36 h | Potency, µM (doses to about 46.1 µM), hits mostly activators | 210,000 tested, 2.8% active | AID 1458; note: nearly all actives have a fitted effect of over 55% in size
#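 qHTS luciferase splicing reporter: luminescence rises when SMN2 exon 7 is included in transfected HEK293 cells. Compound exposure lasted 30-36 h at 37C, with 4.5 mM final sodium butyrate as control, followed by a ONE-Glo read.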
# ELG1 DNA repair: ELG1-dependent DNA repair inhibition; 330,000 tested, 2.3% active; Potency, µM (series often up to 46.1 µM), actives largely listed as inhibitors; AID 504467; HEK293T ELG1-luciferase reporter, luminescence, 16 h; DNA damage induced by 5-fluorouridine; note: nearly all actives have a fitted effect of over 55% in size
#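 Quantitative HTS, concentration-response format. 2,000 cells/well co-treated with 5-fluorouridine and compound, 16 hr in 5% CO2 at 37 °C; ONE-Glo luminescence read after 30 min.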
# Rab9 promoter act: Rab9 promoter activation; 320,000 tested, 2.8% active; Huh7 Rab9 promoter-luciferase reporter, luminescence, 24 h; AID 485297; Potency, µM (top dose mostly 9.22 µM), hits mostly activators; note: nearly all actives have a fitted effect of over 60% in size
#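 Luciferase signal after 10 min detection reagent at ambient indicates Rab9 promoter upregulation; stably transfected Huh7 cells were treated 24 h with compound in DMSO at 37 °C, 5% CO2.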
# FLuc counter: inhibits or activates purified firefly luciferase, miR-21 counter-screen | 360,000 tested, 6.9% active | P08659 | purified FLuc, Km substrates, luminescence inhibition | Potency, µM (top dose mostly 57.5 µM), usual class: inhibitors; note: nearly all actives have a fitted effect of over 55% in size
# Target sequence (P08659 whole entry, looked up): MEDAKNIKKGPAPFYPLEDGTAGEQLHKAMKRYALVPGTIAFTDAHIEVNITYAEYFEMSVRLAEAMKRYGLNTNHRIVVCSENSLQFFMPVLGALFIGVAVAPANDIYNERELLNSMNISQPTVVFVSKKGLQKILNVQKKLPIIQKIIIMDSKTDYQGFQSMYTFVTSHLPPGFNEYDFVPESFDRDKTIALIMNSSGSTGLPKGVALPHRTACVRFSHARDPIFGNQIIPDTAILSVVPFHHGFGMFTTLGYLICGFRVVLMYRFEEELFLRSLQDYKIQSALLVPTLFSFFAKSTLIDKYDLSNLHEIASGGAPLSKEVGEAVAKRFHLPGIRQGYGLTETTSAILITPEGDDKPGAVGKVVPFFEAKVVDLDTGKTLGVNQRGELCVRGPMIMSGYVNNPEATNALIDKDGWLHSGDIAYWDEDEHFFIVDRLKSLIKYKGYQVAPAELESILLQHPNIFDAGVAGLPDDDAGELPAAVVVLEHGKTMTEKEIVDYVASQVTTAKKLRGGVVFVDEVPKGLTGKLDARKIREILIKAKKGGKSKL
#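 Purified P. pyralis luciferase (10nM final) with 10uM D-luciferin and 10uM ATP (Km levels) in 50mM Tris acetate pH 7.5, 10mM Mg acetate, 0.01% Tween-20, 0.05% BSA; qHTS 6-point titration, ~60 µM downward; luminescence read.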
# A number is an active result; . = inactive; ? = inconclusive; / = no result shown; [ ] = dose if it differs, or a comment. Calls come from the whole dose curve; as a rule, active = well fitted curve in the direction sought with a large enough effect; inconclusive = small, poorly fitted or top-dose-only effect, or another doubt; inactive = no such curve, though single readings can be large; an effect the other way counts as inactive or inconclusive.
SMILES,ELG1 genotox,NPC1 promoter act,SMN2 splice up,ELG1 DNA repair,Rab9 promoter act,FLuc counter
Cc1cccc(CCN2CCN=C2N(C)C)c1,.,.,/,.,.,.
COc1ccc(Cl)cc1NC(=O)COC(=O)C1CCCCC1,.,.,/,.,.,15µM
CCc1cc(CNC(=O)C2CCC(=O)N(Cc3ccc(Cl)cc3)C2)on1 (configuration not stated),.,.,/,.,.,.
O=C1NCCN/C1=C\C(=O)c1ccc(Cl)cc1,?,1.6µM,/,?,3.5µM,11µM
COC(CN(C(=O)CCl)C(C(=O)NC1CCCCC1)c1ccc(Cl)cc1)OC (configuration not stated),.,.,.[1.84 µM],.,.,.
Cc1ccccc1OCc1nc2ccccc2c(=O)n1/N=C/c1cn[nH]c1-c1ccc(Br)cc1,.,.,.,6.5µM,.,.
Cc1ccc(C)c(NC(=O)CSc2ncc3c(n2)-c2ccccc2N(Cc2ccccc2C)S3(=O)=O)c1,/,/,/,/,/,.
O=C(/C=C/c1ccc(S(=O)(=O)N2CCOCC2)cc1)NCCc1ccc(C(F)(F)F)cc1,.,.,/,?,.,.
Cc1cc(C(=O)NC2=NCCS2)cs1,16.4µM,2.51µM,11.2µM,?,1.58µM,8.49µM
Cc1cc(C(F)(F)F)c(C#N)c(N2CCOCC2)n1,.,.,.,.,.,.
Cc1cc(C(=O)COC(=O)c2ccco2)c(C)n1Cc1ccco1,2.59µM,?,.,?,1.41µM,0.213µM
Fc1cccc(F)c1C(Nc1nncs1)Nc1nncs1,/,/,.[9.22 µM],/,/,/
CN1CCC2(CCN3CCc4c(oc5ccccc45)C3C2)N(C)C1=O (configuration not stated),/,.,.,/,.,/
O=C(COC(=O)C1CCCCC1)NCCc1ccccc1,.,.,.,.,.,16.9µM
CC(=O)Nc1cc(-c2nc3ccccc3o2)ccc1Cl,?,.,/,?,?,17µM
O=C(CCCNS(=O)(=O)c1cccs1)N1CCN(c2cccc(Cl)c2)CC1,.,.,.,23.1µM,.,.
O=C(NCCCn1ccnc1)c1cc(-c2ccncc2)nc2ccccc12,.,.,.,.,.,.
COc1ccc(C(=O)Nc2cccc(C(=O)N3CCN(C)CC3)c2)cc1,.,?,?,.,?,.[2.3 µM]
CC/C=C\C/C=C\C/C=C\C/C=C\C/C=C\C/C=C\CCC(=O)NCC(=O)O,/,/,.,/,/,/
CCN(CC)c1ccc(N=Cc2ccccc2[N+](=O)[O-])cc1,.,.,.,.,.,3.8µM
Cc1ccc(-n2ncc3ccccc3c2=O)cc1Cl,?,2.5µM,14µM,?,2.8µM,5.4µM
CC1CCCCN1C(=O)CSc1nnc(-c2ccccc2F)o1 (configuration not stated),?,2.51µM,/,?,2.51µM,?
CNc1oc(Cc2cccc3ccccc23)nc1C#N,.,.,.,.,.,.
O=C(CSCc1cnn(-c2ccccc2)c1-n1cccc1)Nc1ccc(F)cc1F,/,/,/,/,/,.
CCOc1ccccc1NC(=O)CS(=O)(=O)c1cn(CC(=O)N2CCOCC2)c2ccccc12,.,.,/,.,.,.
SMILES,ELG1 genotox,NPC1 promoter act,SMN2 splice up,ELG1 DNA repair,Rab9 promoter act,FLuc counter
CCc1noc(C)c1C(=O)N1CCN(S(=O)(=O)c2cccs2)CC1,.,.,/,.,.,.
CCOc1ccc(CC(=O)NCc2ccc3c(c2)CCN3C(=O)c2ccc(F)cc2)cc1OCC,/,/,/,/,/,.
O=C(NNC(=O)c1ccccc1O)c1cc2ccccc2o1,?,4.5µM,/,?,?,27µM
COc1ccc(-c2cncnc2-c2ccc(OC)cc2O)cc1,.,.,/,5.8µM,.,.
O=C(N/N=C/c1cccc(O)c1)c1ccc(COc2cccc3cccnc23)cc1,.,.,.,.,.,16.9µM
N/C(=N\OC(=O)c1ccco1)c1ccccn1,?,.,?,?,.,8.5µM
Cc1ccc(C(=O)Nc2ccc(-c3csc(C)n3)cc2)cc1,?,2.24µM,.,?,?,?
Cc1nc(N2CCN(c3ccccc3O)CC2)c2c(-c3ccccc3)csc2n1,.,.,/,18µM,.,.
Cc1c(C(=O)OCCN2CCCCC2)oc2ccccc12,.,.,.,.,.,19µM

# Screening results as filed in PubChem BioAssay.
